High-throughput results as filed in PubChem.
LANA-H2A inh: blockers of LANA interaction with H2A/H2B – biochemical, FP readout, HTS, primary screen. inhibition, % (test concentration not listed). 0.6% of 320,000 active. AID 2629, 2010. Protein LANA1 (Human herpesvirus 8 type P (isolate GK18)), Q9QR71. cell-free LANA-H2A/H2B peptide, fluorescence polarization; in the data active means inhibition mostly above about 10%, no sharp cut-off; inactive means mostly below about 6.7%
VLA-4 inh: inhibition in human VLA-4 binding assay, primary screen, VLA-4 allosteric modulator project, MLPCN library, flow cytometry, VLA-4 expressing cells; Integrin alpha-4 (Homo sapiens), P13612; ligand binding flow cytometry; inhibition, % (about 7 µM as worked out from the volumes in the protocol); 0.2% of 330,000 active
GRK2 aptamer HTS: compounds blocking aptamer binding on GRK2 – biochemical, human GRK2, bead flow cytometry, HTS, primary screen; FAM-aptamer displacement from GRK2; inhibition of aptamer binding, % at 10 µM; 0.59% of 330,000 active;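 active means inhibition of aptamer binding above 40%, roughly 3 SD of noise, on plates passing a quality check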;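 further: median bead fluorescence of bound FAM aptamer so fluorescent compounds give negative values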
PKD1 kinase inh: inhibitors of human PKD1 kinase, biochemical, fluorescence polarization. PKD1 kinase fluorescence polarization assay. inhibition, % (no concentration beside the values). Serine/threonine-protein kinase D1 (Homo sapiens), Q15139. 0.056% of 200,000 active
Pemphigus Ab inh: inhibitors of pemphigus antibody binding to DSG3, primary screen, biochemical, bead-based, flow cytometry, scFv-GFP | Desmoglein-3 (Homo sapiens), P32926 | DSG3-coupled beads, scFv-anti-DSG3-GFP binding; stronger effect = lower value | binding (percent of control), % at 10 µM | 0.48% of 310,000 active;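 active means binding more than 3 SD below its plate's average and above zero; inconclusive means below that plate limit but binding exactly zero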;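 further: hits lower antibody fragment binding to DSG3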
HDAC3 inh: HDAC3 deacetylase inhibitors, primary screen, biochemical, fluorescence, cell-free homogeneous | Histone deacetylase 3 (Homo sapiens), O15379 | recombinant HDAC3, fluorogenic peptide/trypsin coupled | inhibition, % at 8.3 µM | 0.15% of 320,000 active; in the data active means inhibition above about 26%, passing the limit was not always enough; inconclusive means no clear call, values can overlap the other calls
GRK2 CP1: GRK2 aptamer-displacing inhibitors, retest, confirmation, biochemical, cherry pick 1, bead flow cytometry; aptamer displacement, % at 10 µM; bead-bound GRK2, FAM-aptamer displacement; AID 504451, 2011; 4% of 2,000 active; shares compounds with GRK2 aptamer HTS;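 active means aptamer displacement above 40%, near three times the noise of non-fluorescent compounds, on plates passing quality checks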;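 further: negative values mostly reflect intrinsic compound fluorescence rather than true enhancement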
FAM quench CP1: quenches fluorescent RNA aptamer, GRK2 hit artifact. shares compounds with GRK2 aptamer HTS. 2,000 tested, under 10 active. fluorescence response (% of DMSO), % at 10 µM. Carboxyfluorescein RNA aptamer on beads, flow cytometry quenching; stronger effect = lower value;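 active means compounds that quench the bead-bound fluorescent RNA probe, cutting fluorescence to under half of the solvent control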;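 further: counterscreen run without GRK2 so only probe quenching by compound is measured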
GRK2 confirm 2: GRK2 aptamer-displacing inhibitors, hit retest, confirmation, biochemical, cherry pick 2, bead flow cytometry; shares compounds with GRK2 aptamer HTS; bead-bound GRK2, FAM-aptamer displacement; inhibition of aptamer binding, % at 10 µM; 360 tested, under 10 active; AID 504782, 2011;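 active means inhibition of aptamer binding above 40%, about triple the noise seen with nonglowing compounds, on plates passing quality control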;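 further: negative values mostly come from compounds that fluoresce themselves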
FAM quench CP2: counter-screen for GRK2 binding hits: quenchers of fluorescent RNA aptamer; shares compounds with GRK2 aptamer HTS; carboxyfluorescein RNA aptamer beads, flow cytometry quenching; stronger effect = lower value; fluorescence response vs DMSO, % at 10 µM; 360 tested, under 10 active; AID 588494;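 active means response vs DMSO under 50%, meaning signal dropped by over half, treated as fluorescence quencher; inconclusive means no clear call, values can overlap the other calls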;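 further: labelled aptamer on streptavidin beads without GRK2 as a quench counter-screen; 100% = bead fluorescence of DMSO wells and lower means quenching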
The depositor's hits bear a star; ? = inconclusive; nt = no result given. Shown are actives, neighbours in structure and some others; about 1.8% of the full set was active somewhere. Unless noted, no stated cut-off is given here; in the data, active means inhibition above about 50%; inactive means the rest.

SMILES | LANA-H2A inh | VLA-4 inh | GRK2 aptamer HTS | PKD1 kinase inh | Pemphigus Ab inh | HDAC3 inh | GRK2 CP1 | FAM quench CP1 | others
O=C(NCC(F)(F)F)c1ccc(S(=O)(=O)Nc2ccccc2N2CCCC2)cc1 | -14 | -2 | 89* | nt | 121 | -1 | 21 | 117
CN(c1ccccc1)S(=O)(=O)c1ccc(C(=O)N2CCCC2)cc1 | 1 | 18 | 58* | nt | 90 | -4 | 0 | 101
CSC1=NC(=O)/C(=C/c2ccc(SC)cc2)S1 | 0 | 2 | 58* | 1 | 110 | 1 | 2 | 103
Cn1cnnc1SCC(=O)Nc1ccc(N2CCCCC2)cc1 | 0 | 6 | 0 | nt | 117 | 1 | nt | nt
O=C(Nc1ccccn1)Nc1ccccc1[N+](=O)[O-] | 1 | 2 | 13 | nt | 87 | -6 | 0 | 103
Cc1ccccc1C(=O)Nc1cccc(-c2ccc(N3CCOCC3)nn2)c1 | -4 | 6 | 1 | nt | 101 | 5 | -3 | 96
CC(=O)Nc1ccc(C(=O)CN2C(=O)NC3(CCCc4ccccc43)C2=O)c(F)c1 (stereo unspecified) | 4 | 9 | 27 | nt | 119 | 4 | 0 | 104
Cc1nn(-c2cccc(Cl)c2)nc1C(=O)Nc1cccc(C(=O)NC2CC2)c1 | -5 | 3 | 2 | nt | nt | 6 | 1 | 96
O=C(C1CCCCCC1)N1CC[C@@H](N2CCC(O)CC2)[C@H](O)C1 | 3 | 1 | 31 | nt | 106 | -1 | -5 | 102
CCn1nnnc1SCC(=O)NCc1cccs1 | -2 | -5 | 0 | -1 | nt | -5 | nt | nt
Cc1ccc(CNC(=O)c2cccc(OCc3c(C)noc3C)c2)cc1 | -2 | 4 | 1 | 7 | 104 | 3 | -3 | 95
NS(=O)(=O)c1ccc2nc(NC(=O)c3ccc(Br)o3)sc2c1 | 0 | 9 | 54* | -1 | 99 | 1 | 4 | 93
C=CCC[C@H](Cc1ccc(F)cc1)C(=O)OC[C@@H](Cc1c[nH]c2ccccc12)NC(=O)[C@H](CC=C)CC(=O)N(CCO)Cc1ccccc1 | 0 | 6 | 28 | nt | nt | -1 | nt | nt
CC(OC(=O)c1cccnc1Cl)C(=O)Nc1ccc2c(c1)OCO2 (stereo unspecified) | 2 | -9 | 0 | nt | 100 | -12 | nt | nt
COc1cc(C(=O)Nc2cccc(-c3nc4ncccc4o3)c2C)cc(OC)c1OC | 2 | -9 | 0 | -5 | 103 | -2 | nt | nt
Cc1cc(C)cc(OCC(=O)OCC(=O)c2cc(C)n(C3CC3)c2C)c1 | 2 | 4 | 39 | nt | 109 | 0 | 7 | 101
N#CC(c1ccccc1O)N1N=C(c2ccccc2)CC1c1ccccc1 (stereo unspecified) | 3 | 0 | 46* | nt | 89 | 7 | 1 | 39*
N#CCc1nn2c(-c3ccccc3)ccnc2c1C#N | -1 | -19 | 0 | nt | 106 | -36 | nt | nt
Cc1cccc(NC(=O)c2csnn2)n1 | 7 | -17 | 34 | 2 | 103 | -1 | -3 | 98
O=C(Nc1cccc(-c2ccc(N3CCOCC3)nn2)c1)c1ccc([N+](=O)[O-])cc1 | -5 | -25 | 1 | nt | 99 | 2 | nt | nt
O=C(O)c1cccc(-c2ccc(/C=c3/sc4nc5ccccc5n4c3=O)o2)c1 | 1 | -108 | 50* | nt | 95 | 3 | 12 | 97
CNc1ccc2nnc(C(F)(F)C(F)(F)C(F)(F)F)n2n1 | 5 | 9 | 0 | 1 | 95 | 0 | nt | nt
O=S(=O)(O)c1cc(O)c2cc(Nc3ccccc3)ccc2c1 | nt | nt | nt | nt | 78 | nt | nt | nt
Cc1cc2cc(CNC(=O)c3ccc(S(=O)(=O)N4CCCCC4)cc3)ccc2n1C | 0 | -2 | 66* | 9 | 99 | -1 | 0 | 99 | GRK2 confirm 2=-12;FAM quench CP2=100
S=C(NCCc1ccccc1)Nc1ccccc1Cl | -2 | 11 | 0 | -2 | 107 | -7 | nt | nt
SMILES | LANA-H2A inh | VLA-4 inh | GRK2 aptamer HTS | PKD1 kinase inh | Pemphigus Ab inh | HDAC3 inh | GRK2 CP1 | FAM quench CP1 | others
Cc1cc(Br)ccc1SCC(=O)OCC(=O)NCc1ccco1 | 4 | -5 | 52* | nt | 112 | 1 | 25 | 100
Cc1ccc(S(=O)(=O)N(C)c2ccc(C(=O)N3CCc4ccccc4C3)cc2)cc1 | 3 | 1 | 57* | 3 | nt | -1 | -4 | 98
CCc1c(C)nc2ncnn2c1N1CCCC(C(=O)NCc2cccs2)C1 (stereo unspecified) | -1 | -1 | 51* | -4 | 94 | 5 | 0 | 99
COc1ccc(CC(=O)NCc2ccc3c(c2)cc(C)n3C)cc1 | 2 | 7 | 67* | -7 | 78 | -2 | -2 | 95
Cn1ccnc1C(OC(=O)c1ccccc1)C(F)(F)F (stereo unspecified) | 8 | 1 | 6 | nt | 107 | 6 | 2 | 94
CCCCOC(=O)c1cc(C)nc2ccc(Br)cc12 | -9 | 10 | 17 | -3 | 122 | -5 | -1 | 94
O=C(CCc1ccc(Oc2cc([N+](=O)[O-])cc([N+](=O)[O-])c2)cc1)NC1CCCC1 | 3 | -6 | 99* | -5 | 107 | -1 | 2 | 92
CCN(CC(=O)Nc1c(F)cccc1F)C(=O)c1cccc(-n2cnnn2)c1 | nt | nt | nt | nt | 96 | nt | nt | nt
CCCCN(C)C(=O)CNC(=O)c1nn(-c2ccc(OC)cc2OC)c(=O)c2ccccc12 | -1 | 9 | 0 | nt | 90 | -7 | -3 | 101
COc1cc(/C=C2/C(=N)N3C(=NC2=O)SN=C3S(C)(=O)=O)ccc1OC(=O)c1ccco1 | -9 | 9 | 2 | nt | 100 | 24 | nt | nt
